POLH inh = inhibitors of human DNA polymerase eta | Q9Y253 | recombinant Pol eta, fluorescent DNA replication assay | Potency, µM (highest dose often 114 µM), inactives show at the highest dose activity change, negative = inhibition, actives largely listed as inhibitors | actives 1.2% (n = 390,000); also: % is scaled to controls: 0 for no effect and ±100 for the full control effect
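Pol eta (10 nM) was preincubated with compounds for 15 min at room temperature, after which fluorescent replication substrate (50 nM final) was added to start the reaction. Fluorescence was read kinetically at 0 and 10 min.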
Pol beta inh = inhibitors of human DNA polymerase beta; AID 485314; Potency, µM (highest dose often 114 µM), for inactives: top-dose activity change, negative = inhibition, most hits filed as inhibitors; actives 1.3% (n = 340,000); Pol beta primer extension/strand displacement, fluorescence kinetic; P06746; also: % is scaled to controls: 0 for no effect and ±100 for the full control effect
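10 nM enzyme + cpd, 15 min RT; start with substrate 50 nM final; read 0 min and after 10 min RT. Corrected, normalized data; 4-parameter Hill curve fit.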
Pol kappa inh = inhibitors of human DNA polymerase kappa | Q9UBT6 | purified Pol kappa, fluorescent DNA synthesis assay, 10 min | Potency, µM (highest dose often 107 µM), for the others: at the top dose activity, negative = inhibition, usual class: inhibitors | actives 0.53% (n = 400,000); also: % is scaled to controls: 0 for no effect and ±100 for the full control effect
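Kinetic fluorescence readout at 0 and 10 min followed reaction start with substrate at 50 nM final. Beforehand, enzyme (10 nM Pol kappa) stood 15 min with compound at room temperature; buffer-only wells were negative controls.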
FEN1 inh = inhibitors of human flap endonuclease 1. actives 0.35% (n = 390,000). Recombinant FEN1 flap cleavage, fluorescence, 15 min. Potency, µM (doses to about 114 µM), for the others: at the highest dose activity change, negative = inhibition, hits mostly inhibitors. P39748; also: % is scaled to controls: 0 for no effect and ±100 for the full control effect; nearly all actives have a fitted effect of over 65% in size
Target sequence (P39748 whole entry, looked up): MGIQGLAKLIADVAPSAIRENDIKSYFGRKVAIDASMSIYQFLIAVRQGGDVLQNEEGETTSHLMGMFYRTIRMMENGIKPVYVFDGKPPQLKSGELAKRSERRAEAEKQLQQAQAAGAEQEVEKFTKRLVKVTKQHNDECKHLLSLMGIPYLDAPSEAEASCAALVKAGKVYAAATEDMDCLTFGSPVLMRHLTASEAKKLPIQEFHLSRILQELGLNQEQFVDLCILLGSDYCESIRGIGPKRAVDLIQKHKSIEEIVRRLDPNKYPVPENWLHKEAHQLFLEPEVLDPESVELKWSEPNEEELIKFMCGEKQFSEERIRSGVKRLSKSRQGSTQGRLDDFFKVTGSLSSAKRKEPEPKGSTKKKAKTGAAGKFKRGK
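Steps: FEN1 (10 nM) dispensed; compound added by pin tool; 15 min at room temperature; substrate added to 50 nM final; reads at 0 min and 15 min; data normalized and fitted (four-parameter Hill).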
Pol iota inh = DNA polymerase iota (human) inhibition | Potency, µM (top dose mostly 115 µM), for the others: at the highest dose activity, negative = inhibition, usual class: inhibitors | Pol iota fluorescent replication assay, 10 min | actives 1% (n = 390,000) | Q9UNA4
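Fluorescent replication assay read twice, at 0 min and 10 min after adding 50 nM (final) substrate. Enzyme (10 nM) and compounds were first incubated 15 min at room temperature; enzyme-free buffer wells were negative controls.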
PGK inhibitor = blocks T. brucei phosphoglycerate kinase | Potency, µM (highest dose often 57.5 µM), without a hit: at the highest dose activity change, negative = inhibition, usual class: inhibitors | PGK/GAPDH coupled, Kinase-Glo luminescence, 60 min | actives 0.043% (n = 380,000) | P07378 | AID 602233; also: % is scaled to controls: 0 for no effect and ±100 for the full control effect; nearly all actives have a fitted effect of over 60% in size
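Luminescent ATP detection (Kinase-Glo Plus) follows a 60-minute room-temperature incubation, with wells lacking PGK as controls. Buffer: 100 mM TEA (pH 7.6), 5 mM MgCl2, 0.01% Tween-20. Coupling enzyme GAPDH (100 nM final) supplies unstable 1,3-BPG in-well.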
An asterisk follows results filed as active; [ ] = remark or other dose. Rows were chosen to be rich in hits. Some 2.4% of all compounds tested hit in one or more screens of this group. Calls follow the shape of the dose curve; as a rule, active = well fitted curve in the direction sought with a large enough effect; inconclusive = small, poorly fitted or top-dose-only effect, or another doubt; inactive = no such curve, though single readings can be large; an effect the other way counts as inactive or inconclusive. Potency is read from the fitted curve at half-maximal effect.

Results for C[C@]12CC[C@@H]3c4cc(O)c(O)cc4CC[C@H]3[C@@H]1CC[C@@H]2O ?
POLH inh: 5%; Pol beta inh: inconclusive; Pol kappa inh: -13%; FEN1 inh: inconclusive; Pol iota inh: -22%; PGK inhibitor: -2%

How did Cc1cccc(N2C(=O)NC(=O)/C(=C\C=C\c3ccco3)C2=O)c1 do in these assays?
POLH inh: inconclusive; Pol beta inh: inconclusive; Pol kappa inh: -94%; FEN1 inh: inconclusive; Pol iota inh: 13µM*; PGK inhibitor: -12%

How did CCOC(=O)c1ccc(NC(=O)c2c(O)[nH]c(=O)[nH]c2=O)cc1 do in these assays?
POLH inh: inconclusive; Pol beta inh: 20µM*; Pol kappa inh: 1%; FEN1 inh: -7%; Pol iota inh: 0%; PGK inhibitor: -4%

Results for O=C1NC(=S)N(c2ccc(F)cc2)C(=O)/C1=C/c1ccco1 ?
Pol beta inh: 0.56µM*

Results for Oc1c(Br)c(Br)c(Br)c(Br)c1Br ?
POLH inh: inconclusive; Pol kappa inh: inconclusive; FEN1 inh: 50µM*; Pol iota inh: inconclusive; PGK inhibitor: inconclusive

Results for c1ccc(CN2CCC3(CCNCC3)CC2)cc1 ?
Pol kappa inh: -21%[60.1 µM]

How did CCOc1ccc(NC(=O)c2c(O)[nH]c(=O)[nH]c2=O)cc1 do in these assays?
POLH inh: -14%; Pol kappa inh: 6%; FEN1 inh: 14%; Pol iota inh: 19%; PGK inhibitor: 0%

How did CCOC(=O)N(C)C(=O)CSP(=S)(OCC)OCC do in these assays?
Pol kappa inh: 16%[60.1 µM]

Results for COC[C@H]1OC(=O)c2coc3c2[C@@]1(C)C1=C(C3=O)[C@@H]2CCC(=O)[C@@]2(C)C[C@H]1OC(C)=O ?
POLH inh: -8%; Pol kappa inh: -26%; FEN1 inh: 0%; Pol iota inh: 89µM*; PGK inhibitor: -3%

What do the screens show for `O=[N+]([O-])c1cc(C(F)(F)F)c(Cl)c([N+](=O)[O-])c1Nc1ncc(C(F)(F)F)cc1Cl`?
Pol kappa inh: -31%; FEN1 inh: -13%; Pol iota inh: inconclusive

How did C[C@]12C/C(=C/O)C(=O)C[C@@H]1CC[C@@H]1[C@@H]2CC[C@@]2(C)[C@H]1CC[C@]2(C)O do in these assays?
Pol kappa inh: -12%[60.1 µM]

How did Oc1ccc(Cl)cc1Sc1cc(Cl)ccc1O do in these assays?
POLH inh: -3%; Pol kappa inh: -22%; FEN1 inh: -25%; Pol iota inh: inconclusive; PGK inhibitor: 7%

Results for Cc1cccc(N2C(=O)NC(=O)/C(=C/c3ccc([N+](=O)[O-])o3)C2=O)c1 ?
POLH inh: 2.5µM*; Pol beta inh: 5.6µM*; Pol kappa inh: 8.9µM*; FEN1 inh: 20µM*; Pol iota inh: 3.2µM*; PGK inhibitor: inconclusive

Results for COc1ccc(CN2C(=O)NC(=O)/C(=C\c3cccc(OC)c3OC)C2=O)cc1 ?
POLH inh: 14%; Pol beta inh: 5%; Pol kappa inh: -6%; FEN1 inh: -16%; Pol iota inh: 26%; PGK inhibitor: 4%

Results for O=C(O)Cn1cc(/C=C2\C(=O)NC(=O)N(c3ccc(Cl)cc3)C2=O)c2ccccc21 ?
POLH inh: inconclusive; Pol beta inh: 2%; Pol kappa inh: -10%; FEN1 inh: inconclusive; Pol iota inh: inconclusive; PGK inhibitor: -3%

What do the screens show for `N#Cc1c(Oc2cccc(OS(=O)(=O)CCCC(F)(F)F)c2)cccc1C(F)(F)F`?
Pol kappa inh: 3%[60.1 µM]

What do the screens show for `CCN1C(=O)/C(=C\c2ccc([N+](=O)[O-])s2)C(=O)NC1=S`?
Pol beta inh: 4.5µM*

What do the screens show for `N=C(N)c1ccc(-c2ccc(-c3ccc(C(=N)N)cc3)o2)cc1`?
Pol kappa inh: 13µM*; FEN1 inh: 40µM*; Pol iota inh: 10µM*

What do the screens show for `O=c1cc(C2CCNCC2)[nH][nH]1`?
POLH inh: 14%; Pol beta inh: 3%; Pol kappa inh: 0%; FEN1 inh: -13%; Pol iota inh: 0.89µM*; PGK inhibitor: 0%

How did COc1cc([N+](=O)[O-])cc([N+](=O)[O-])c1N do in these assays?
Pol kappa inh: -2%; FEN1 inh: 9%; Pol iota inh: 21%

What do the screens show for `O=C1CCC2(O)C3Cc4ccc(O)c5c4C2(CCN3Cc2ccoc2)C1O5` (stereo not given)?
POLH inh: 28µM*; PGK inhibitor: -12%

How did CC1(C)[C@H](C(=O)O[C@H](C#N)c2cccc(Oc3ccccc3)c2)[C@@H]1C=C(Br)Br do in these assays?
Pol kappa inh: 7%[60.1 µM]

What do the screens show for `CCN(c1ccc(C)cc1C)S(=O)(=O)c1nnc(NC(=O)c2ccco2)s1`?
POLH inh: 79µM*; Pol beta inh: -25%; Pol kappa inh: -26%; FEN1 inh: 0%; Pol iota inh: inconclusive; PGK inhibitor: inactive

Results for Cc1ccc(-c2nc(N(C)C3CCN(C)CC3)c3ccccc3n2)cc1 ?
POLH inh: 1%; Pol beta inh: 28µM*; Pol kappa inh: -8%; FEN1 inh: inconclusive; Pol iota inh: inconclusive

Results for O=C1NC(=O)N(c2cccc(F)c2)C(=O)/C1=C/c1ccc(N2CCOCC2)cc1 ?
POLH inh: 4%; Pol beta inh: inconclusive; Pol kappa inh: -20%; FEN1 inh: -4%; Pol iota inh: inconclusive; PGK inhibitor: 3%

Results for Cc1c(C(=O)c2cccc3ccccc23)c2cccc3c2n1[C@@H](CN1CCOCC1)CO3 ?
Pol kappa inh: -10%[60.1 µM]

How did CCc1ccc(NC(=O)Cn2c(=O)oc3cc(S(=O)(=O)NCc4ccccc4)ccc32)cc1 do in these assays?
POLH inh: -9%; Pol beta inh: 20µM*; Pol kappa inh: -31%; FEN1 inh: 5%; Pol iota inh: -13%; PGK inhibitor: 10%

Results for CCCCCn1c(NC(=O)c2ccco2)c(C(=O)OCC)c2nc3ccccc3nc21 ?
POLH inh: 22µM*; Pol beta inh: -8%; Pol kappa inh: -18%; FEN1 inh: -7%; Pol iota inh: 1.4µM*; PGK inhibitor: inconclusive

How did CN1C(=O)/C(=C\c2ccc(N3CCCCC3)o2)C(=O)NC1=S do in these assays?
POLH inh: -29%; Pol beta inh: -13%; Pol kappa inh: -3%; FEN1 inh: 6%; Pol iota inh: inconclusive; PGK inhibitor: -10%

Assay outcomes as filed in PubChem.
